Data from PubChem BioAssay (NCATS).
Where “and” joins values, the source holds several entries; their conditions need not be identical. Identical values can stand only once. Inconclusive results are not listed. Where a call stands in place of a potency, no number is given. Calls of active or inactive are those of the source. Calls follow the shape of the dose curve; as a rule, active = well fitted curve in the direction sought with a large enough effect; inconclusive = small, poorly fitted or top-dose-only effect, or another doubt; inactive = no such curve, though single readings can be large; an effect the other way counts as inactive or inconclusive.

Columns and labels:
[1] = NS1 protein of Zika virus - qHTS assay to identify small molecule inhibitors in human HEK 293 cells (AID 1347053); details: HEK293 ZIKV MR766 infection, NS1 TR-FRET, 24 h; series mostly up to 46.1 µM; also: nearly all actives have a fitted effect of over 55% in size
Summary of the method: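 HEK 293 cells pretreated with compound for 1 h, then infected with ZIKV MR766 (MOI 0.5) for 24 h at 37 C. NS1 detected by TR-FRET with two anti-NS1 antibodies; normalized to uninfected (0%) and infected (100%) wells.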

[2] = qHTS of pediatric cancer cell lines to identify multiple opportunities for drug repurposing: Primary screen for DAOY cells (AID 1347090); details: DAOY medulloblastoma viability, CellTiter-Glo luminescence, 48 h; series mostly up to 46 µM; also: nearly all actives have a fitted effect of over 55% in size
Summary of the method: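 Eight- or eleven-point concentration series, 48 h treatment at 37 degrees C in growth media; readout CellTiter-Glo luminescence. Potency and efficacy were taken from the concentration-response curves.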

[3] = qHTS of pediatric cancer cell lines to identify multiple opportunities for drug repurposing: Primary screen for TC32 cells (AID 1347089); details: TC32 Ewing sarcoma viability, CellTiter-Glo luminescence, 48 h; series mostly up to 45.8 µM; also: nearly all actives have a fitted effect of over 60% in size
Summary of the method: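 In the primary qHTS, MIPE compounds were tested at 11 concentrations (0.78 nM to 46 µM) and NPC compounds at 8 (0.59 nM to 46 µM) on TC32 cells for 48 h. CellTiter-Glo luminescence gave viability.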
Potency is read from the fitted curve at half-maximal effect.

O=C(Nc1ccccc1Br)N[C@@H]1CCN(c2ccc(C(F)(F)F)cn2)C1
Potency [1]: inactive | Potency [2]: 11.8 µM (active)

O=c1cc(-c2cccc3c2Sc2ccccc2S3)oc(N2CCOCC2)c1
Potency [3]: inactive

CC(=O)Oc1cc2c(s1)CCN(C(C(=O)C1CC1)c1ccccc1F)C2 (centres undefined)
Potency [1]: inactive | Potency [2]: 1.48 µM (active)

CC1(C)S[C@H]2[C@H](NC(=O)[C@@H](N)c3ccc(O)cc3)C(=O)N2[C@@H]1C(=O)O
Potency [1]: inactive | Potency [2]: 9.35 µM (active)

O=C1C(Cl)=C(NCCN2CCOCC2)C(=O)c2ncccc21
Potency [1]: 9.35 µM (active) | Potency [2]: 11.8 µM (active)

Cc1ccc(F)c(NC(=O)Nc2ccc(-c3cccc4[nH]nc(N)c34)cc2)c1
Potency [1]: inactive | Potency [2]: 23.5 µM (active)

O=c1cc(-c2ccccc2)oc2cc(O)cc(O)c12
Potency [1]: inactive | Potency [2]: inactive

Cc1[nH]c(C=C2C(=O)Nc3ccc(S(=O)(=O)Cc4c(Cl)cccc4Cl)cc32)c(C)c1C(=O)N1CCC[C@H]1CN1CCCC1
Potency [1]: inactive | Potency [2]: inactive

c1ccc2c(Cc3c[nH]c4ccccc34)c[nH]c2c1
Potency [1]: inactive | Potency [2]: 3.72 µM (active)

COc1ccc(Cc2ccc(NC(N)=O)cc2)cc1-c1cccc(Cl)c1
Potency [3]: inactive

CC[C@@H]1C=C(C)C[C@H](C)C[C@H](OC)[C@H]2O[C@@](O)(C(=O)C(=O)N3CCCC[C@@H]3C(=O)O[C@H](C(C)=C[C@@H]3CC[C@H](Cl)[C@H](OC)C3)[C@H](C)[C@@H](O)CC1=O)[C@H](C)C[C@H]2OC
Potency [1]: 23.5 µM (active) | Potency [2]: inactive

CCC(=O)O[C@]1(C(=O)CO)CC[C@H]2[C@@H]3CCC4=CC(=O)CC[C@]4(C)[C@@H]3CC[C@@]21C
Potency [1]: inactive | Potency [2]: inactive

COc1ccc2c(Oc3ccc(NC(=O)c4c(C)n(CC(C)(C)O)n(-c5ccccc5)c4=O)nc3)ccnc2c1
Potency [1]: inactive | Potency [2]: inactive

O=C(O)Cc1cccc2ccccc12
Potency [1]: inactive | Potency [2]: inactive

CC(=O)O[C@]1(C(C)=O)CC[C@@H]2[C@@H]3C[C@H](C)C4=CC(=O)CC[C@]4(C)[C@H]3CC[C@@]21C
Potency [3]: inactive

O=C(NCc1ccccc1)c1csc(Nc2ccncn2)n1
Potency [3]: inactive

COCCCCC(=NOCCN)c1ccc(C(F)(F)F)cc1
Potency [3]: inactive

Cc1cccc(Nc2nc(-c3ccncc3)cs2)c1
Potency [3]: inactive

Cc1cc(OCCCc2c(C(=O)O)n(Cc3cccnc3)c3c(-c4c(COc5ccc(N6CCN([S+](C)(=O)[O-])CC6)cc5)nn(C)c4C)cccc23)cc(C)c1Cl
Potency [3]: inactive | Potency [2]: 18.7 µM (active)

NC(=O)c1cnc(-c2ccc(C3(N)CCC3)cc2)c(-c2ccccc2)c1
Potency [3]: inactive | Potency [2]: inactive

COc1ccc2cc(-c3nc(-c4ccc(S(C)=O)cc4)[nH]c3-c3ccncc3)ccc2c1 (centres undefined)
Potency [3]: inactive | Potency [2]: inactive

CC[C@H]1OC(=O)[C@H](C)C(=O)[C@H](C)[C@@H](O[C@H]2O[C@H](C)C[C@H](N(C)C)[C@@H]2O)[C@](C)(OC)C[C@@H](C)C(=O)[C@H](C)[C@H]2N(CCCCn3cnc(-c4cccnc4)c3)C(=O)O[C@]12C
Potency [3]: inactive | Potency [2]: inactive

CN(C)Cc1ccc(-c2nc3cccc4c3n2CCNC4=O)cc1
Potency [3]: inactive

COc1cc2ncnc(Nc3ccc(F)c(Cl)c3)c2cc1OCCCN1CCOCC1
Potency [3]: 38 µM (active) | Potency [2]: 4.29 µM (active)

CN1C[C@H]2c3ccccc3Oc3ccc(Cl)cc3[C@@H]2C1
Potency [3]: inactive | Potency [2]: inactive

O=c1cc(CN2CCOCC2)occ1OCCCCCSc1ccnc2cc(C(F)(F)F)ccc12
Potency [3]: inactive

CN1[C@@H]2CCC[C@@H]1CC(NC(=O)c1nn(C)c3ccccc13)C2 (some centres undefined)
Potency [2]: inactive

CC1CCC(C(=O)N(c2cc(C#CC(C)(C)C)sc2C(=O)O)C2CCC(O)CC2)CC1 (centres undefined)
Potency [3]: inactive

COC(=O)C1=CO[C@@H](O)[C@@H]2C(CO)=CC[C@@H]12
Potency [3]: inactive

Cc1ccc([C@@H]2O[C@H](CO)[C@@H](O)[C@H](O)[C@@H]2O)cc1Cc1ccc(-c2ccc(F)cc2)s1
Potency [3]: inactive | Potency [2]: inactive

COc1cc(N2CCC(N3CCN(C)CC3)CC2)ccc1Nc1ncnc(Nc2ccccc2S(=O)(=O)C(C)C)n1
Potency [2]: inactive

CC(C)(C)Cn1c(N)nc2ccc(-c3[nH]c(C(C)(C)C)nc3-c3ccc(F)cc3)nc21
Potency [3]: 29.4 µM (active) | Potency [2]: 23.5 µM (active)

CS(=O)(=O)N(Cc1ccco1)CC(O)Cn1c2ccccc2c2ccccc21 (centres undefined)
Potency [2]: inactive

O=C(NCc1ccncc1)C12C[C@H]3C[C@@H](C1)CC(c1ccc(Cl)cc1)(C3)C2
Potency [3]: inactive

CO[C@H]1C[C@@H]2CC[C@@H](C)[C@@](O)(O2)C(=O)C(=O)N2CCCC[C@@H]2C(=O)O[C@H]([C@H](C)C[C@@H]2CC[C@H](OCCO)[C@H](OC)C2)CC(=O)[C@H](C)C=C(C)[C@@H](O)[C@@H](OC)C(=O)[C@H](C)C[C@H](C)C=CC=CC=C1C
Potency [3]: 3.3 µM (active) | Potency [2]: inactive

CS(=O)c1ccc(-c2nc(-c3ccc(F)cc3)c(-c3ccncc3)[nH]2)cc1 (centres undefined)
Potency [3]: inactive | Potency [2]: inactive

COc1ccc(C2CC(c3ccccc3)=NN2c2ccc(S(N)(=O)=O)cc2)cc1 (centres undefined)
Potency [3]: inactive | Potency [2]: inactive

CN1CCN(CCOc2cc(OC3CCOCC3)c3c(Nc4c(Cl)ccc5c4OCO5)ncnc3c2)CC1
Potency [3]: inactive | Potency [2]: 18.7 µM (active)

CO[C@H]1C=CC=C(C)C(=O)NC2=CC(=O)C(NCCN(C)C)=C(C[C@@H](C)C[C@H](OC)[C@@H](O)[C@@H](C)C=C(C)[C@@H]1OC(N)=O)C2=O
Potency [3]: 0.262 µM (active) | Potency [2]: 3.72 µM (active)

C[C@H](NC(=O)c1sccc1OCc1ccc(Cl)cc1)c1ccccc1
Potency [3]: inactive | Potency [2]: 18.7 µM (active)

O=C(CCCCCCC(=O)Nc1ccccc1)NO
Potency [3]: 6.64 µM (active) and 14.7 µM (active) | Potency [2]: 4.22 µM (active) and 5.9 µM (active)

CC(C)OC(=O)CCCC=CC[C@@H]1[C@H](C=C[C@@H](O)COc2cccc(C(F)(F)F)c2)[C@H](O)C[C@@H]1O
Potency [3]: inactive

CO[C@H]1C[C@@H]2CC[C@@H](C)[C@@](O)(O2)C(=O)C(=O)N2CCCC[C@@H]2C(=O)O[C@H]([C@@H](C)C[C@@H]2CC[C@H](O)[C@H](OC)C2)CC(=O)[C@H](C)C=C(C)[C@@H](O)[C@@H](OC)C(=O)[C@H](C)C[C@H](C)C=CC=CC=C1C
Potency [3]: inactive | Potency [2]: inactive

COc1cccc2c1CCCC2CCCN1CCN(C2CCCCC2)CC1 (centres undefined)
Potency [3]: inactive | Potency [2]: inactive

NC(=O)c1cccc(-c2cc(Nc3ccc(OC(F)(F)F)cc3)ncn2)c1
Potency [3]: inactive

COc1cc(N2CCC(N3CCN(C)CC3)CC2)ccc1Nc1ncc(Cl)c(Nc2ccccc2S(=O)(=O)C(C)C)n1
Potency [3]: inactive | Potency [2]: inactive

COc1ccc(-c2nc(N3CCOCC3)c3sc(CN(C)c4ncc(C(=O)NO)cn4)cc3n2)cn1
Potency [3]: 0.0415 µM (active) | Potency [2]: 0.0118 µM (active)

O=C1Nc2ccc(Cl)cc2C(C#CC2CC2)(C(F)(F)F)O1 (centres undefined)
Potency [2]: 29.6 µM (active)

C[N+](C)(C)CC(=O)O
Potency [3]: inactive | Potency [2]: inactive

NC(=O)c1cccc2[nH]c(-c3ccc([C@H]4CCCN4)cc3F)nc12
Potency [2]: inactive

Cc1nc(N)sc1-c1ccnc(Nc2ccc(N3CCOCC3)cc2)n1
Potency [2]: 18.7 µM (active)

C=CCc1ccc(O)c(-c2ccc(O)c(CC=C)c2)c1
Potency [3]: inactive
